Data reported in PubChem BioAssay AID720641 (ICCB-Longwood Screening Facility, Harvard Medical School, 2013).
Among all 170,000 compounds or so, about 900 (0.53%) were called active.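 Rule for the calls: active = relative growth at most 50% at the other temperature and 20+ points below 30 °C, or under 10% at both; inactive = the rest, inconclusive results apart.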 The list comes from a sample in which actives are over-represented; it also holds similar structures and randomly drawn compounds.

Assay: Staphylococcus aureus RN4220 growth blockers – two temperatures, LtaS inhibitor project, primary screen (AID 720641)
Details: S. aureus RN4220 growth, OD600, 20 h, 42 °C, stronger effect = lower value

SMILES | relative growth | relative growth (measured here: growth at 30 °C) [%]
CCCCNC(=O)c1cc(-c2ccc(Cl)c(Cl)c2)on1 | 100% (inactive) | 88
CCOC(=O)c1cnc2c(F)cc(F)cc2c1N1CCOCC1 | 118% (inactive) | 104
CC1CCN(C(=O)COc2ccc(-c3nn(C)c(=O)c4ccccc34)cc2)CC1 | 86.8% (inactive) | 89.7
Cc1cc(N2CCCCC2)nc2ccc(NC(=O)CCC(=O)N3CCC(C)CC3)cc12 | 78.9% (inactive) | 78.2
CC1CCCCN1S(=O)(=O)c1ccc(C(=O)Nc2nnc(-c3cccs3)o2)cc1 (centres undefined) | 2.04% (active) | 1.82
O=C(c1ccco1)N1CCN(C(=O)c2cc3c(s2)CCCC3)CC1 | 96.3% (inactive) | 87.5
COc1ccccc1CNC(=O)CNC1CCCCC1 | 96.2% (inactive) | 90
Cn1c(-c2ccc(C(=O)c3ccccc3)s2)nc2ccccc21 | 101% (inactive) | 95.7
Cc1ccccc1OCC(=O)Nc1cc(Sc2ccccn2)cc(S(=O)(=O)c2ccccc2)c1 | 103% (inactive) | 88.5
CSCc1nnc(NC(=O)c2ccc(S(=O)(=O)N3CCCCC3C)cc2)o1 (centres undefined) | 0.19% (active) | -0.08
NC(=O)C1CCN(C(=O)CSc2ccc3ccccc3c2)CC1 | 84.3% (inactive) | 94.8
O=C(NCCSc1ccccc1)c1cccnc1Oc1ccccc1 | 115% (inactive) | 76.2
CC(C)(C)c1ccc(S(=O)(=O)N2CCN(C(=O)c3cc(-c4ccc(Br)cc4)n[nH]3)CC2)cc1 | 99.3% (inactive) | 102
CC(=O)Oc1cccc2c1OC(C)(C)C2 | 117% (inactive) | 99.9
Cc1ccc(S(=O)(=O)N(C)c2ccc(OCC(=O)N3CCN(c4ncccn4)CC3)cc2)cc1 | 105% (inactive) | 95.7
CC(=O)Oc1ccc2occ(C(=O)c3cc4ccccc4o3)c2c1 | 89.3% (inactive) | 86.2
COc1ccc(OCCn2c(S(=O)(=O)Cc3ccccc3)nc3ccccc32)cc1 | 132% (inactive) | 101
Cc1cc(C)c(NC(=O)C2CC3c4ccccc4C2C2C=CC=CC32)c(C)c1 (centres undefined) | 123% (inactive) | 88.2
CCN1CCCC1CNC(=O)c1nnc(Cc2ccccc2OC)o1 (centres undefined) | 79.5% (inactive) | 88.3

SMILES | relative growth | relative growth (measured here: growth at 30 °C) [%]
COC(=O)c1ccc2c(c1)NC(=O)C(C)N2 (centres undefined) | 95.5% (inactive) | 65.5
Cn1c(NC(=O)c2ccccc2)nc2ccccc21 | 9.06% (active) | 0.29
C1=CCC(/C=N/Nc2nc3ccccc3o2)CC1 (centres undefined) | 82% (inactive) | 84.9
CC1=NN(c2ccccc2)C(=O)C1C=C1C(=O)N(C)C(=S)N(C)C1=O (centres undefined) | 109% (inactive) | 103
Cc1nc2ccccc2nc(C)c1=NOCC(=O)Nc1ccc(S(=O)(=O)N2CCOCC2)cc1 | 102% (inactive) | 96.4
CC(C)(C)C(=O)Nc1ccc(Br)cc1 | 109% (inactive) | 84.5
CCOC(=O)N1CCC(N(CCOC)C(=S)Nc2ccccc2F)CC1 | 83.6% (inactive) | 74.7
CSc1nnc(NC(=O)c2nc(S(=O)(=O)Cc3ccc(F)cc3)ncc2Cl)s1 | 93.7% (inactive) | 90.3
Cn1c(NCc2ccccc2)nc2ccccc21 | 105% (inactive) | 64.6
Cc1cc2oc(=O)cc(Cn3nnc(-c4ccc(F)cc4)n3)c2cc1C | 84.4% (inactive) | 95.6
CC(C)=CCOc1ccc2c3c(c(=O)oc2c1C)CCCC3 | 97.9% (inactive) | 97.1
O=S(=O)(NCCC12CC3CC(CC(C3)C1)C2)c1cc(Cl)ccc1Cl | 80.5% (inactive) | 66.9
CCOC(=O)OC(C)OC(=O)C1N2C(=O)C(NC(=O)[C@H](N)c3ccccc3)C2SC1(C)C (some centres undefined) | -1.14% (active) | -0.8
O=C(Nc1ccncc1)c1cccc(COc2ccc3ccccc3c2)c1 | 1.11% (active) | 2.67
Nc1nc(/C(=C/CC(=O)O)C(=O)N[C@@H]2C(=O)N3C(C(=O)O)=CCS[C@H]23)cs1 | -0.72% (active) | -0.64
O=C1COc2ccc(C3=Nn4c(nnc4-c4ccncc4)SC3)cc2N1 | 97.9% (inactive) | 85.9
CCOC(=O)C1=C(C)Nc2[nH]c(=O)[nH]c(=O)c2C1c1ccccc1 (centres undefined) | 94.1% (inactive) | 92.8
CC(C)NC(=O)CSc1ccccc1C(=O)Nc1ccc(-n2cnnn2)cc1 | 102% (inactive) | 89.2
COc1ccc(OCCN2C(=O)c3ccccc3S2(=O)=O)cc1 | 102% (inactive) | 95

SMILES | relative growth | relative growth (measured here: growth at 30 °C) [%]
O=C(Oc1ccc2oc(=O)sc2c1)c1ccccc1 | 92.5% (inactive) | 94
CCn1c(CSc2nc3ccccc3s2)nnc1SC(C)C(=O)Nc1ccc(N(C)C)cc1 (centres undefined) | 116% (inactive) | 97.9
Cc1oc2c(c1C(=O)NC(C)c1ccccc1)C(=O)c1ccccc1C2=O (centres undefined) | 9.3% (active) | 14
CC(C)(C)C(=O)OCC(=O)Nc1ccccc1 | 124% (inactive) | 92.1
Cc1onc(-c2ccccc2)c1C(=O)Nc1cccc(C(F)(F)F)c1 | 113% (inactive) | 87.3
COc1cccc(OCCCN2CCNCC2)c1 | 107% (inactive) | 91
CCc1ccc(CNC(=O)c2ccc(CS(=O)c3ccc(Br)cc3)o2)cc1 (centres undefined) | 19.5% (active) | 45.9
O=C(Nc1cccc(-c2nc3ccccc3o2)c1)c1cccc(OCc2ccccc2)c1 | 124% (inactive) | 93.3
Cc1ccc2nc(CN3CCc4sccc4C3c3cccs3)cn2c1 (centres undefined) | 0.12% (active) | -0.28
O=C(Cn1cc(C(F)(F)F)cc(Cl)c1=O)Nc1ncccn1 | 94.1% (inactive) | 94.7
Cc1cc(SCc2ccc(F)cc2)c(C)cc1Cl | 105% (inactive) | 102
CC(NC(=O)Nc1ccccc1)c1ccccc1 (centres undefined) | 76.7% (inactive) | 91.3
COc1ccc2c(c1)NC(c1ccccc1)c1cccn1-2 (centres undefined) | 69.2% (inactive) | 62.6
CCC(CC)NCc1ccc(OC)c(C)c1OC | 74.7% (inactive) | 81.6
N#Cc1c(-c2ccco2)cc(C2CC2)nc1SCC(=O)c1ccc(Br)cc1 | 82.6% (inactive) | 76.7
O=C(Nc1c[nH]c2ccccc12)NC1CCCC1 | 103% (inactive) | 62.5
Cc1c(/C=C/C(=O)Oc2ccc(C#N)cc2)sc2ccccc12 | 110% (inactive) | 87.3
O=S(=O)(Nc1ccc2cn[nH]c2c1)c1ccccc1 | 105% (inactive) | 98.5
O=C(Sc1nc(-c2ccccc2)c(-c2ccccc2)[nH]1)c1cccs1 | 84.6% (inactive) | 74.2
